The values below come from PubChem BioAssay.

Experiment [1] can be described thus: compounds binding Alexa647 anti-His antibody – biochemical, small-molecule microarray, 635 nm fluorescence, artefact control for SMM control protein annotation, primary screen (AID 1128).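 Further: score merges feature fluorescence with signal-to-noise for each printed compound spot.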 Particulars: higher = more signal.
Experiment [2] relates to Human papillomavirus type 1a E7 protein (residues 1-88). Nature of the experiment: HPV1a E7 small-molecule binders, primary screen, biochemical, small-molecule microarray, residues 1-88, 635 nm (AID 1129). Particulars: small-molecule microarray binding, fluorescence 635 nm; higher = more signal.
Experiment [3] deals with Focal adhesion kinase 1 (Homo sapiens) (UniProt Q05397). Nature of the experiment: PTK2 protein binding on printed compound slides – biochemical, small-molecule microarray, 635/667 nm fluorescence, BSA, DTT, primary screen (AID 1130).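 Further: composite of spot emission at 667 nm and signal to noise over triplicate slides.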 Particulars: 635 nm fluorescence, higher = more signal.
Experiment [4] concerns Fibrinogen (Alexa647-labelled). Nature of the experiment: Alexa647-fibrinogen binding to printed small molecules – biochemical, small-molecule microarray, 635/667 nm fluorescence, artefact control for SMM control-protein annotation, profiling panel (AID 1131).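 Further: z-score merges 667 nm fluorescence with per-spot signal-to-noise over triplicate slides.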 Particulars: fibrinogen-A647 binding fluorescence, higher = more signal.
Experiment [5] has as its target Follistatin (Homo sapiens) (UniProt P19883). Description: FST protein binding to printed compounds – biochemical, small-molecule microarray, 635/667 nm fluorescence, primary screen (AID 1132). Particulars: 635 nm fluorescence, higher = more signal.
Experiment [6] addresses Fibroblast growth factor 2 (Homo sapiens) (UniProt P09038). Nature of the experiment: basic fibroblast growth factor binding to printed compounds – biochemical, small-molecule microarray, 635/667 nm fluorescence, primary screen (AID 1133). Conditions: FGF2, fluorescence 635/667, higher = more signal.
The nature of experiment [7]: JC-1 mitochondrial potential readout, lung cancer cells – cell-based, A549, JC-1 fluorescence, basal, 24 h, 100 nL, profiling panel (AID 1138).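 Further: A549 lung adenocarcinoma cells under basal conditions with no added stimulus; test concentration not given here.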 Particulars: higher = more signal.
The test system of the next experiment is Lefty1. Description: Lefty1 protein binding to printed compounds – biochemical, small-molecule microarray, 635/667 nm fluorescence, primary screen (AID 1139). Particulars: fluorescence 635/667, higher = more signal.
In experiment [8] the test system is wheat germ agglutinin (Triticum aestivum), Alexa647-labelled. Nature of the experiment: Alexa647-WGA lectin binding to printed small molecules – biochemical, small-molecule microarray, 635/667 nm fluorescence, artefact control for SMM control-protein annotation, profiling panel (AID 1140).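 Further: score merges 667 nm feature emission with signal to noise over triplicate slides.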 Particulars: WGA-A647 binding, 635 nm fluorescence, higher = more signal.

Experiment [9] has as its target Luciferin 4-monooxygenase (Photinus pyralis) (UniProt P08659). Description: inhibition of purified Photinus pyralis luciferase – biochemical, luminescence, purified enzyme, 2006 set, primary screen (AID 1141).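 Further: cell-free assay with purified firefly luciferase at 100 ng per well in PBS; test concentration not given here.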 Conditions: purified firefly luciferase, SteadyGlo luminescence, 30 min; higher = more signal, called active from +8 up or from −8 down.

Activity calls are given as the source filed them.

Follistatin (Homo sapiens), sequence (P19883 whole entry, looked up): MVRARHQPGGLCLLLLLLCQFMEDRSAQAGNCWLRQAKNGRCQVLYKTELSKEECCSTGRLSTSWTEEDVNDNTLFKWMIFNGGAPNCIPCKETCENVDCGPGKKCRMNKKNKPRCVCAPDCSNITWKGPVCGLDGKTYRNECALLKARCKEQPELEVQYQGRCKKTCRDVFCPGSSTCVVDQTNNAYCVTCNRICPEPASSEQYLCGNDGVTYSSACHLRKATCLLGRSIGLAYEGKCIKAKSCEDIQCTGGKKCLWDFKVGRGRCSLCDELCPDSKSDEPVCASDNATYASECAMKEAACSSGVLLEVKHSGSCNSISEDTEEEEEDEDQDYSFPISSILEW
Focal adhesion kinase 1 (Homo sapiens), sequence (Q05397 whole entry, looked up): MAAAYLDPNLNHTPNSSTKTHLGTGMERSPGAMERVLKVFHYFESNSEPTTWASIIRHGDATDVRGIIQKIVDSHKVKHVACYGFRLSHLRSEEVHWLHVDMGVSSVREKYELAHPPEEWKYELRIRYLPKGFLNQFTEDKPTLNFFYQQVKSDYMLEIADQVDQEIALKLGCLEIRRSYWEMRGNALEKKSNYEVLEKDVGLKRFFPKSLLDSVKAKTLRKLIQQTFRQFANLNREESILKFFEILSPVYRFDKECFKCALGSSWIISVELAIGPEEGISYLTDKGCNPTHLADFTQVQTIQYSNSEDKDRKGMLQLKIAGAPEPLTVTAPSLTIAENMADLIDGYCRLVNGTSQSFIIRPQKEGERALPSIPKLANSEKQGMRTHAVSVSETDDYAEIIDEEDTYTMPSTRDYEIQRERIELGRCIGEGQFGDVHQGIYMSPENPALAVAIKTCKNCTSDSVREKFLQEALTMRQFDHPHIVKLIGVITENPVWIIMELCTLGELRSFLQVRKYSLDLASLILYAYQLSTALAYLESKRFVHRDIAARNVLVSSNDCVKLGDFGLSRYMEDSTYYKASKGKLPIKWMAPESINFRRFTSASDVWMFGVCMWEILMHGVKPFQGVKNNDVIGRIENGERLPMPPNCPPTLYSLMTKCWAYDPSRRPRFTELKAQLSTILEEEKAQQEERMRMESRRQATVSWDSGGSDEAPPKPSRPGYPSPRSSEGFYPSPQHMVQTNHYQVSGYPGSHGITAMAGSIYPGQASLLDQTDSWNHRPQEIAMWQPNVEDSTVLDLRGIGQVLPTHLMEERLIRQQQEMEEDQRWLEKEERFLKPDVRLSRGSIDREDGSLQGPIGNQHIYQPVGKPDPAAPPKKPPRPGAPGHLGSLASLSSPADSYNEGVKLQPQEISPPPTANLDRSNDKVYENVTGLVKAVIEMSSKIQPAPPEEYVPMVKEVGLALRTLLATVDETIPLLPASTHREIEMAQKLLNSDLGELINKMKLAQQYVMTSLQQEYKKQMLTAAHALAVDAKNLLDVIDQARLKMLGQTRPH
Luciferin 4-monooxygenase (Photinus pyralis), sequence (P08659 whole entry, looked up): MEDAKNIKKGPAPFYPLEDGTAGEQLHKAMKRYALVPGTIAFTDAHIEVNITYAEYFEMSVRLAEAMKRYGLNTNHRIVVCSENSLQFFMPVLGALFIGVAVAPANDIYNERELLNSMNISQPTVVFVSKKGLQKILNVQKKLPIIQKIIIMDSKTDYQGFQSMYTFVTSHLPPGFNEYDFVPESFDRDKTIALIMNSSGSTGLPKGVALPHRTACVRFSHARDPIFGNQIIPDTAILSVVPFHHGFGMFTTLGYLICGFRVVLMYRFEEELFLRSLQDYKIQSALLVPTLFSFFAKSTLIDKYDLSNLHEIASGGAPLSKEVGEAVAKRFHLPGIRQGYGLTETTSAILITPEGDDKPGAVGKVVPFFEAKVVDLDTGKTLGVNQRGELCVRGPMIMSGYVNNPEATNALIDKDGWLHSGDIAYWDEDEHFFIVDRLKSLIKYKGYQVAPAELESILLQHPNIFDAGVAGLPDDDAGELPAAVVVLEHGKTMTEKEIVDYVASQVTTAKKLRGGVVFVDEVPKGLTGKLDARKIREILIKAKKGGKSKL
Fibroblast growth factor 2 (Homo sapiens), sequence (P09038 whole entry, looked up): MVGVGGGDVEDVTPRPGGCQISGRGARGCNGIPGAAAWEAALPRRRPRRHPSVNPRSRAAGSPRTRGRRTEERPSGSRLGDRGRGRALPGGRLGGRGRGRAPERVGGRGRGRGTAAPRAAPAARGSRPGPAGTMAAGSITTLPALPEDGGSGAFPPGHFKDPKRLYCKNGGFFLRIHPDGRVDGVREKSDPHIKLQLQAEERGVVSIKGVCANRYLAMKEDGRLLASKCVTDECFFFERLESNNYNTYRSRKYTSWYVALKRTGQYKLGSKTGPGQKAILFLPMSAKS

As for `COC(=O)[C@@]1(Cc2ccc(F)cc2)[C@H]2c3cc(C(=O)N(C)C)n(Cc4ccc(C)c(F)c4F)c3C[C@H]2CN1C(=O)c1ccccc1`, the composite z-score in experiment [1] is 2.08; in experiment [2], 0.864; in [3], 0.454; in experiment [4] it was 0.743; in [5], 0.0662; in [6] it was -0.769. The figures for the composite z-score (in the experiment with Lefty1; in experiment [8]) were -0.413 and 0.854, respectively. For the same molecule, the z-score in [7] is 1.33; in [9] it was 0.0883 (inactive).
In the case of `C=CCC(OC(C)=O)[C@@H]1[C@@H](N(Cc2cc3ccccc3o2)C(=O)Cc2ccc(OC)cc2)c2cc(OCCCO)ccc2N1C(=O)c1ccc(-c2ccccc2)cc1` (stereo not given in full), the composite z-score is -0.316 in [1]; -0.313 in experiment [2]; 0.107 in [3]; -0.203 in experiment [4]; 0.352 in [5]; 0.133 in [6]. In addition, the composite z-score is -0.492 in the experiment on Lefty1 and -0.272 in experiment [8]. The figures for the z-score in experiment [7] and in [9] were 0.94 and -0.52 (inactive), respectively.
As for `CN(C)C(=O)[C@@]1(CCS(=O)(=O)c2ccccc2)N=C(c2ccc(OCCCO)cc2)O[C@H]1c1ccccc1CN=[N+]=[N-]`, the composite z-score in experiment [1] amounted to 1.78; in experiment [2], 1.25; in [3], 0.642; in experiment [4], 1.06; in experiment [5], 0.871; in experiment [6], 0.513. The composite z-score worked out at 0.49 in the experiment on Lefty1 and 0.915 in [8]. For the same molecule, the z-score is -0.0571 in [7] and 0.628 (inactive) in experiment [9].
On to `C=C(CCCC)/C(=C/C[C@H](OC(=O)c1ccncc1)c1ccc(CO)o1)c1cc(C(=O)OC)ccc1OC`, for which the composite z-score in [1] was 0.872; in experiment [2], 1.19; in experiment [3] it was -0.0174; in [4] it was 0.826; in experiment [5], 0.899; in [6] it was 1.08. In addition, the composite z-score in the experiment with Lefty1 is 1.28; in [8], 1.04. Also, the z-score in experiment [7] is -0.648; in experiment [9], -1.19 (inactive).
As to `C[N+](C)(C)CCCCCCNC(=O)[C@H]1C[C@H]2C(=O)N3CCC[C@H]3C(=O)N2[C@H]1c1cccc(OCCO)c1`, the composite z-score in experiment [1] worked out at 1.38; in experiment [2] it was 0.874; in experiment [3] it was 0.141; in experiment [4], 0.242; in [5] it was 1.3; in [6], 1.35. Further, the composite z-score was 1.64 in the experiment on Lefty1 and -0.0285 in experiment [8]. Moreover, the z-score in [7] was -1.05; in [9] it was 0.126 (inactive).
With `C[C@@]1([C@@H](NC(=O)c2cccs2)c2ccc(-c3ccccc3)cc2)C[C@H]1C1CCCCC1`, the composite z-score in experiment [1] is -1.16; in experiment [2], -0.678; in [3], 0.429; in experiment [4], -1.76; in experiment [5] it was -0.27; in [6], -1.48. Moreover, the composite z-score in the experiment with Lefty1 was -0.507; in experiment [8], -1.45. For the same molecule, the z-score in [7] was -0.255; in experiment [9], 1.44 (inactive).
Take `Cc1ccc(F)cc1S(=O)(=O)N[C@@H]1CCN(C(=O)c2ccc(OC(C)C)cc2)C1`: the composite z-score in [1] amounted to 1.42; in experiment [2] it was 1.16; in [3], 0.485; in experiment [4], 0.371; in experiment [5], 0.485; in experiment [6] it was 1.24. The composite z-score in the experiment with Lefty1 was found to be 0.913; in experiment [8], 0.557. The z-score in experiment [7] was 0.946; in [9], -0.457 (inactive).
As to `C[C@]12C(=O)N(CCCO)[C@@H]3C(=O)N(c4ccc(Cl)cc4)CC=CC31O[C@@H]1/C=C\CCCOC(=O)C12` (stereo not given in full), the composite z-score was 2.25 in experiment [1]; -0.549 in [2]; 0.438 in [3]; -2.51 in experiment [4]; -0.804 in experiment [5]; -1.72 in [6]. Moreover, the composite z-score in the experiment on Lefty1 was -0.68; in [8] it was 1.13. Besides, the figures for the z-score in experiment [7] and in experiment [9] were 0.202 and -0.299 (inactive), respectively.
For `Cc1ccc(S[C@]2(C(=O)O)CC(=O)N(C3CCCCC3)[C@@H]2c2ccc(CO)cc2)cc1`, the composite z-score in experiment [1] came to 2.04; in [2] it was 1.16; in experiment [3], 0.552; in experiment [4], 0.991; in experiment [5] it was 0.271; in experiment [6], 0.257. Further, the composite z-score was -0.776 in the experiment on Lefty1 and 0.899 in experiment [8]. Besides, the results for the z-score in experiment [7] and in experiment [9] were 0.991 and 0.186 (inactive), respectively.
With `COCCOC(=O)N1C(=O)[C@@]2(c3ccccc31)[C@H](c1ccc(OCCO)cc1)N1[C@H](c3ccccc3)[C@H](c3ccccc3)OC(=O)[C@H]1[C@@H]2C(=O)NC[C@H](O)c1ccccc1`, the composite z-score in experiment [1] stood at 1.95; in [2] it was 1.23; in [3], 0.327; in experiment [4] it was 0.937; in experiment [5] it was 1.32; in [6], 1.03. In addition, the composite z-score with Lefty1 was 0.714; in [8], 1.05. The z-score was 0.414 in experiment [7] and -0.652 (inactive) in experiment [9].
Consider `CN1C(=O)C2C=CC(C(O)c3cccc4ccccc34)N(NC(=O)OC(C)(C)C)C2C1=O` (stereo not given), for which the composite z-score in experiment [1] is 1.45; in [2], 1.02; in experiment [3], 1.83; in experiment [4], 0.691; in experiment [5], 0.435; in [6], -0.331. For the same molecule, the composite z-score with Lefty1 was -0.516; in experiment [8], 1.16. For the same molecule, the z-score in [7] is 0.274; in experiment [9] it was 0.216 (inactive).
In the case of `CO[C@H]1O[C@H](CO)[C@@H](OC(=O)Nc2ccc(C(F)(F)F)cc2)[C@H](OC(=O)Nc2ccccc2)[C@H]1OC(=O)Nc1ccccc1`, the composite z-score was determined as 2.65 in experiment [1]; 1.25 in experiment [2]; 1.15 in experiment [3]; 0.737 in experiment [4]; 1.29 in experiment [5]; 0.805 in experiment [6]. Besides, the composite z-score in the experiment on Lefty1 came to 0.88; in experiment [8] it was 1.33. The figures for the z-score in experiment [7] and in experiment [9] were -1.89 and -0.579 (inactive), respectively.
Consider `CN(C)CCCCNC(=O)[C@H]1C[C@H]2C(=O)N[C@@H](CCCC[N+](C)(C)C)C(=O)N2[C@H]1c1cccc(OCCO)c1`, for which the composite z-score in experiment [1] turned out to be 1.06; in experiment [2], 0.809; in experiment [3], 0.373; in experiment [4], 0.54; in experiment [5] it was 1.35; in [6] it was 1.67. Besides, the composite z-score in the experiment with Lefty1 came out at 1.35; in experiment [8] it was 0.115. Further, the z-score is -0.312 in [7] and 0.53 (inactive) in experiment [9].
For `O=C1N(CCS(=O)(=O)c2ccccc2)Cc2ccccc2C[C@@]12COC(c1ccc(OCCCO)cc1)=N2`, the composite z-score came to 2.25 in experiment [1]; 1.26 in experiment [2]; 1.04 in experiment [3]; 0.841 in experiment [4]; 1.4 in experiment [5]; 0.962 in [6]. Further, the composite z-score in the experiment with Lefty1 is 0.619; in [8], 1.15. Besides, the results for the z-score in experiment [7] and in experiment [9] were 0.367 and -0.966 (inactive), respectively.
